# Assay results published in PubChem BioAssay AID1745850 (National Center for Advancing Translational Sciences (NCATS), 2022).
# Among all 2,100 compounds or so, about 260 (12%) were called active. Another 58% or so got no clear call; they are omitted. Calls follow the shape of the dose curve; as a rule, active = well fitted cell-killing curve with a large enough effect; inconclusive = small, poorly fitted or top-dose-only effect, or effect the other way; inactive = flat fitted curve, though single readings scatter. The list shows a part of the results.
# Assay: Viability Counterscreen for Confirmatory qHTS for Inhibitors of ATXN expression; also: nearly all actives have a fitted effect of over 50% in size
# Settings: HEK-293 ATXN2-luc cells viability, CellTiter-Fluor, 24 h; activity change, negative = cytotoxicity: at the top concentration
# Source text: PI: Daniel Scoles Ph.D. University of Utah School of Medicine, Salt Lake City, Utah MLPCN Grant: NS073009 Spinocerebellar ataxia type 2 (SCA2) is a multisystem neurodegenerative disease caused by a dominantly acting mutation leading to expansion of a polyQ domain in the ataxin-2 protein (ATXN2). SCA2 patients develop progressive ataxia and later lose function in other neuronal systems. Prominent parkinsonian signs develop in some patients. Like many neurodegenerative disorders, no symptomatic or disease-modifying treatments are known. The primary objective of the proposed research is to identify compounds inhibiting ATXN2 expression and to test them for efficacy in SCA2 mouse models. We have developed a cell-based assay paired with an in vivo mouse model using identical luciferase expression constructs. This approach takes advantage of an ATXN2-luciferase transgene, with the luciferase gene flanked by the upstream and downstream portions of the ATXN2 gene. Here we describe a 5-7 dose quantitative high thoroughput screen (qHTS) for compounds lowering ATXN2 expression. We screened the NIH Molecular Libraries Small Molecule Repository (MLSMR) and NCGC's mechanistically annotated (MIPE) and drug repurposing (NPC) collections of compounds for lowering expression of an ATXN2-luciferase reporter in HEK-293 cells. The assay is a multiplexed cell viability assay to ensure target reduction in the absence of cytotoxicity. Secondary qHTS assays included a CMV-luciferase reporter expressed in HEK-293 cells as well as a biochemical assay using recombinant luciferase to detect inhibitors of the reporter enzyme. Compounds that inhibit ATXN2 expression but is not cytotoxic were selected for confirmatory and secondary screens.
# PROTOCOL TABLE (as described by Inglese J, Shamu CE and Guy RK. 2007) SEQUENCE No. (e.g., 1, 2, 3, etc.); […] (e.g., Cells, Incubation, Reagent, etc.); VALUE; DESCRIPTION. 1; Cells; 4 uL; white, solid bottom, 1536-well Greiner assay plate. 2; Incubation; 2 hr; 37 degree C in 5% humidified CO2. 3; Compounds; 23 nL; Kalypsis pintool (Wako USA) equipped with a 1536-well pin head. 4; Incubation; 24 hr; 37 degree C in 5% humidified CO2. 5; Reagent; 1 uL; Gly-Phe-7-Amino-4-trifluoromethylcoumarin. 6; Incubation; 30 min; 37 degree C in 5% humidified CO2. 7; Detection; Fluorescence; ViewLux plate reader (PerkinElmer). 8; Reagent; 3 uL; SteadyGlo luciferase solution (Promega). 9; Incubation; 5 min; room temperature. 10; Detection; Luminescence; ViewLux plate reader (PerkinElmer). NOTES (numbers refer to Sequence numbers above) 1. S2 cells expressing ATXN2-luciferase reporter were suspended in phenol-red free DMEM and dispensed in assay plates using a Multidrop Combi dispenser (Thermo Fisher Scientific). Wells containing medium only were plated on each plate, and values were used to normalize (100% inhibition) in the luciferase and CellTiter-Fluor assays. 2. Assay plates were incubated. Evaporation was prevented by covering assay plates with metal lids containing holes to allow gas diffusion. 3. Compounds were added in a dose response manner with the final concentrations of 57, 11.4, 2.28, 0.46, 0.091, 0.018, 0.0037 uM. Vehicle-only plates, with DMSO being pin-transferred to columns 5-48, were inserted uniformly at the beginning and the end of each library to monitor and record any shifts in assay performance. 5. 125 uM Gly-Phe-7-Amino-4-trifluoromethylcoumarin (MP Biomedicals) working concentration was used at a final concentration of 25 uM. 7. To assess cell viability; the assay plates were read using the ViewLux high-throughput CCD imager (PerkinElmer), wherein single end-point fluorescence measurement was acquired (excitation 405/10; emission 540/25 nm). 8. Detection reagent SteadyGlo Luciferase (Promega) was added to the assay plate. 10. Luminescence is then measured on the ViewLux imager equipped with a clear emission filter using a 2 sec exposure. […]
# Potency is read from the fitted curve at half-maximal effect.
Structure (SMILES),"activity change, negative = cytotoxicity",Potency
C=CCN(C(=O)CSc1nc2c(sc3ccccc32)c(=O)n1CCN(CC)CC)c1ccccc1,,25.1 µM (active)
CC(=O)Oc1c(Br)cc(N(C(C)=O)S(=O)(=O)c2ccccc2)c2ccccc12,,28.2 µM (active)
CN(C)CCNc1ncnc2c1sc1nc(N3CCCC3)c3c(c12)CC(C)(C)OC3,,25.1 µM (active)
CCCCn1c(/C=N/Nc2nc3ccccc3[nH]2)nc2ccccc21,-8.13% (inactive),
CN(Cc1cnc2nc(N)nc(N)c2n1)c1ccc(C(=O)NC(CCC(=O)O)C(=O)O)c2ccccc12 (stereo not drawn),-30.4% [at 57.5 µM] (inactive),
CC1CCCN(c2ncnc3c2cnn3-c2ccc(Cl)cc2)C1 (stereo not drawn),-1.47% [at 57.5 µM] (inactive),
COc1ccc(Nc2oc(COc3ccccc3OC)nc2C#N)cc1,0.396% (inactive),
COc1cccc(C(NC(C)=O)c2ccc3cccnc3c2O)c1 (stereo not drawn),,8.91 µM (active)
O=C(Nc1ccc(F)cc1)c1sccc1SCc1cccc(C(F)(F)F)c1,-26.1% [at 57.5 µM] (inactive),
C(=N\Nc1nc2ccccc2[nH]1)/c1cccc2nccnc12,-11.6% (inactive),
Cn1c(SCC(=O)N/N=C/c2ccc([N+](=O)[O-])s2)nnc1-c1ccc(Cl)cc1,,11.2 µM (active)
OC1(c2ccc(Cl)cc2)CCN(Cc2c[nH]c3ccccc23)CC1,-15.6% (inactive),
NS(=O)(=O)c1ccc(N2N=C(c3ccccc3)CC2c2ccc(F)cc2)cc1 (stereo not drawn),-3.59% (inactive),
O=C(N/N=C\c1c(O)ccc2ccccc12)c1ccc(Cn2cccn2)o1,9.42% (inactive),
CCn1c(/C=C/c2ccc([N+](=O)[O-])o2)nc2ccccc2c1=O,,10 µM (active)
CN(CC(=O)Nc1ccc(Cl)c(C(F)(F)F)c1)C(=O)c1cccnc1Sc1ccccc1,-12% [at 57.5 µM] (inactive),
O=C(c1ccco1)N1CCN(c2ccnc3cc(Cl)ccc23)CC1,-8.67% [at 57.5 µM] (inactive),
Cc1ccc(NC(=O)C2CCN(S(=O)(=O)c3ccc(N4CCCC4=O)cc3)CC2)cc1Cl,-8.48% (inactive),
CS(=O)(=O)N(CC(O)CON=C1c2ccccc2-c2ccccc21)c1ccc(F)cc1 (stereo not drawn),-13.4% (inactive),
S=C(NCc1ccc(Cl)cc1Cl)NC1CCCCC1,-9.63% (inactive),
O=C(N/N=C\c1cc(Br)ccc1O)c1ccc(S(=O)(=O)N2CCCCC2)cc1,7.84% (inactive),
O=[N+]([O-])c1ccc(C[n+]2cccc3ccc4cccnc4c32)cc1,-4.61% (inactive),
O=C(Nc1ccc(Br)cc1)c1cccc(OC(=S)N2CCOCC2)c1,-8.47% (inactive),
Cc1ccc(-c2cc(C(=O)NCCCN3CCOCC3)no2)cc1,-8.38% [at 57.5 µM] (inactive),

Structure (SMILES),"activity change, negative = cytotoxicity",Potency
COc1cc(NC(=O)c2cc(-c3ccccc3)nc3c2cnn3C(C)C)cc(OC)c1OC,-29.6% (inactive),
O=C(Cn1cnc([N+](=O)[O-])c1)Nc1cc(Oc2ccc(Cl)cc2Cl)cc([N+](=O)[O-])c1,,3.16 µM (active)
OC[C@@H]1CN(Cc2ccc(-c3ccccc3)cc2)C[C@H](n2cnc3c(Nc4ccccc4)ncnc32)O1,,20 µM (active)
CN1Cc2c(N3CCOCC3)nc3sc(C(=O)c4ccccc4)c(N)c3c2CC1(C)C,-21% (inactive),
COc1ccc2nc(C)cc(NCc3cccc(C(F)(F)F)c3)c2c1,,22.4 µM (active)
Cc1cc(Cl)c(C(=O)Nc2cccc(C(F)(F)F)c2)c(C)n1,-20.8% [at 57.5 µM] (inactive),
CC(C)(C)c1ccc(C(=O)N2CCCCCC2=O)cc1,-15.8% [at 57.5 µM] (inactive),
C=CCn1c(COc2ccccc2)nnc1SCC(=O)N/N=C/c1cc(Cl)ccc1O,-24.6% [at 57.5 µM] (inactive),
Brc1cnc2nc(SCc3nc4ccccc4[nH]3)[nH]c2c1,-3.43% (inactive),
COc1ccc(CN(C)C(=O)c2cccc(NC(=O)CC3SC(N4CCCCC4)=NC3=O)c2)c(OC)c1 (stereo not drawn),,35.5 µM (active)
CN1CCN(c2cc(-c3cc(O)c4ncccc4c3)ccn2)CC1,,31.6 µM (active)
COc1cc(Br)cc(/C=N/NC(=O)Cc2ccccc2)c1O,-0.334% (inactive),
CC(C)Cn1c(/C=N/Nc2nc3ccccc3[nH]2)nc2ccccc21,,11.2 µM (active)
O=C(NN=C1CCCC1)c1cc(-c2ccc(F)cc2)nc2ccccc12,-13.9% [at 57.5 µM] (inactive),
CC(C)=CCc1ccc(O)c(=O)cc1C(C)C,-21.2% (inactive),
COc1cccc(C2CC(c3c(-c4ccccc4)c4cc(Cl)ccc4[nH]c3=O)=NN2S(C)(=O)=O)c1OC (stereo not drawn),-18.9% (inactive),
Cn1c(N)c(C(=O)Nc2ccc(-c3ccccc3)cc2)sc1=S,-20.9% [at 57.5 µM] (inactive),
Cc1cc(NCc2ccccn2)n2nc(C)c(-c3ccc(Cl)cc3)c2n1,,14.1 µM (active)
CCC1=C(OC(=O)N(CC)CC)N2C(=O)OC(=NCCc3c[nH]c4ccccc34)[C@]2(Cc2ccccc2)[C@H]2C1=CC[C@H]1C(=O)N(c3ccccc3)C(=O)[C@H]12,-25.8% [at 57.5 µM] (inactive),
Cc1cc(OCC(=O)Nc2ccc(Br)cc2)cc2c1C(=O)CC(C)(C)O2,-17.5% (inactive),
N#C/C(=C\c1ccc([N+](=O)[O-])o1)c1nc2ccccc2[nH]1,,7.94 µM (active)
Cc1ccc(S(=O)(=O)N2CCc3ccccc3CC2)cc1,2% (inactive),
CN(C)CCNc1ccc2ncn3c4ccc(O)cc4c(=O)c1c23,-23.3% (inactive),
COc1cc(-c2ccc3sc(-c4ccsc4)c(C#CCO)c3c2)cc(OC)c1OC,,22.4 µM (active)
